Consider twelve compounds from PubChem BioAssay (NCATS).

Inconclusive results are not listed. Active and inactive are the calls of the source. Unless noted, calls follow the shape of the dose curve; as a rule, active = well fitted curve in the direction sought with a large enough effect; inconclusive = small, poorly fitted or top-dose-only effect, or another doubt; inactive = no such curve, though single readings can be large; an effect the other way counts as inactive or inconclusive.

A short description of assay [1]: Quantitative High-Throughput drug screen in 47 multiple myeloma cell lines against the NCATS MIPE library collection: RPMI8226_ATCC cell viability assay (AID 1919871). Also: nearly all actives have a fitted effect of over 30% in size. Also: potency is read from the fitted curve at half-maximal effect. In a few lines:
(§1)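 qHTS format: cells plated (500/well), pin-dosed with MIPE 4.0 compounds, kept 48 h at 37 °C. Readout was CellTiter-Glo luminescence, median RLU.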

Assay [2] is described as follows: Quantitative High-Throughput drug screen in 47 multiple myeloma cell lines against the NCATS MIPE library collection: OPM2_DSMZ cell viability assay (AID 1919872). Also: nearly all actives have a fitted effect of over 30% in size. Also: potency is read from the fitted curve at half-maximal effect. Put shortly:
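CellTiter-Glo luminescence (ATP) after 48 h compound exposure, 37C/5% CO2; 500 cells/well; MIPE 4.0 approved/investigational drugs pinned in; DMSO = 100%, media only = 0% viability.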

A short description of assay [3]: Quantitative High-Throughput drug screen in 47 multiple myeloma cell lines against the NCATS MIPE library collection: KMS28BM_JCRB cell viability assay (AID 1919874). Also: nearly all actives have a fitted effect of over 35% in size. Also: potency is read from the fitted curve at half-maximal effect. Put shortly:
as §1

Assay [4] is described as follows: qHTS for identification of novel therapeutic agents for treatment of microphthalmiaassociated transcription factor (MiT) renal cell carcinoma (RCC) (AID 1963991). The settings on record: CellTiter-Glo, 48 h, stronger effect = lower value. Put shortly:
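Curves over 11 concentrations were fitted to CellTiter-Glo luminescence, scaled between empty wells (0%) and DMSO (100%) viability. Cells were UOK109, UOK124 and UOK145 TFE3-fusion RCC lines at 500/well, exposed 48 hours at 37 C.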
Background: qHTS replaces the single test concentration by a dilution series.

A short description of assay [5]: qHTS drug screen for cell cycle checkpoint inhibitors in PARPi-resistant BRCA-mutant ovarian cancer cell lines. (AID 1963452; calls by dose curve). The settings on record: PEO1/OlaR viability, CellTiter-Glo luminescence, 96 h, stronger effect = lower value. In a few lines: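 PEO1, PEO4 and PEO1/OlaR ovarian cancer cells, 600 per well, exposed 96 h at 37C to a dilution series. Viability read by CellTiter-Glo luminescence, normalized to DMSO and empty wells; activity summarized as Z-AUC.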

The nature of assay [6]: qHTS profiling for inhibitors of Plasmodium falciparum proliferation (AID 504749).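 Also: 0% = DMSO vehicle and full inhibition = artemisinin control; nearly all actives have a fitted effect of over 60% in size.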 The settings on record: P. falciparum in erythrocytes, SYBR Green DNA, 72 h. Put shortly:
(§2)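 Quantitative HTS: compounds pinned into medium, infected erythrocytes added (0.3% parasitemia, 2.5% hematocrit), 72 h culture at 37 C under 5% CO2. Saponin/Triton lysis with SYBR Green I, overnight RT, then fluorescence read.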

For the next assay, the system named is 3D7. The description is as above. The settings on record: P. falciparum in erythrocytes, SYBR Green DNA, 72 h; series mostly up to 28.7 µM. In a few lines: as §2
The next assay has as its system 7G8. Described as above. The settings on record: P. falciparum in erythrocytes, SYBR Green DNA, 72 h; series mostly up to 28.7 µM. Put shortly:
as §2

The test system of another assay is AA1029. The assay is described as above. As to conditions: P. falciparum in erythrocytes, SYBR Green DNA, 72 h; series mostly up to 28.7 µM. In a few lines: as §2
A further assay concerns AS120. Described as above. The settings on record: P. falciparum in erythrocytes, SYBR Green DNA, 72 h; series mostly up to 28.7 µM. In a few lines:
as §2

Another assay deals with ATS189. The assay is described as above. The settings on record: P. falciparum in erythrocytes, SYBR Green DNA, 72 h; series mostly up to 28.7 µM. In a few lines:
as §2

The mark [7] stands for this setting: TFE3-RCC UOK109 viability, measured here: UOK109 Z-AUC.
Where [8] appears, read: TFE3-RCC viability, measured here: UOK124 Z-AUC.
The mark [9] stands for this setting: TFE3-RCC viability, measured here: UOK145 Z-AUC.
Where [10] appears, read: measured here: PEO1 parental Z-AUC.

With `CC1=C2C[C@@H]3[C@@H](CC=C4C[C@@H](O)CC[C@@]43C)[C@@H]2CC[C@]12O[C@H]1C[C@H](C)CN[C@H]1[C@H]2C`, the Potency in [1] is 6.62 µM (active). The Potency entry in assay [2] and in [3] was “inactive” each time. Also, the z-score in [4] (setting [7]) was 0.302; in assay [4] (setting [8]) it was -0.274; in assay [4] (setting [9]), 0.235.

As for `COC[C@@H](NC(C)=O)C(=O)NCc1ccccc1`, the Potency result in assay [1], in assay [2] and in assay [3] was “inactive” each time. In addition, the values for the Z-AUC in assay [5], in assay [5] (setting [10]) and in assay [5] (measured here: PEO4 Z-AUC) were -0.757 (inactive), 0.116 and -0.684, respectively. Besides, the z-score was -0.0332 in assay [4] (setting [7]), 0.828 in assay [4] (setting [8]) and 0.367 in assay [4] (setting [9]).

With `COc1ccc2c(c1OC)CN1CCc3cc4c(cc3C1C2)OCO4` (stereo not drawn), the Potency entry in assay [1], in assay [2] and in assay [3] was “inactive” in each case. Also, the z-score in [4] (setting [7]) amounted to 0.633; in assay [4] (setting [8]), 0.605; in assay [4] (setting [9]), 0.614.

With `C[C@@H]1[C@@H](CC(C[C@H]2O[C@@H]3O[C@]4(C)CC[C@@H]5[C@H](C)CC[C@@H]([C@H]2C)[C@@]35OO4)C[S+](=O)([O-])c2ccc(COC(=O)N(C)C)cc2)O[C@@H]2O[C@]3(C)CC[C@H]4[C@H](C)CC[C@@H]1[C@@]24OO3` (stereo partly drawn), the figures for the Potency in assay [1] and in assay [3] were 0.296 µM (active) and 0.264 µM (active), respectively.

Take `CC(O)(CS(=O)(=O)c1ccc(F)cc1)C(=O)Nc1ccc(C#N)c(C(F)(F)F)c1` (stereo not drawn): the Potency entry in assay [1] and in assay [3] was “inactive” each time.

Take `Cc1cc(SCc2sc(-c3ccc(C(F)(F)F)c(F)c3)nc2C)ccc1OCC(=O)O`: the Potency in [1] is 18.7 µM (active). Also, the Potency entry in assay [2] is “inactive”. The results for the Z-AUC in [5], in [5] (setting [10]) and in [5] (measured here: PEO4 Z-AUC) were -0.925 (inactive), -0.906 and -0.303, respectively.

On to `C[C@@H]1[C@@H](C(=O)C[C@H]2O[C@@H]3O[C@]4(C)CC[C@@H]5[C@H](C)CC[C@@H]([C@H]2C)[C@@]35OO4)O[C@@H]2O[C@]3(C)CC[C@H]4[C@H](C)CC[C@@H]1[C@@]24OO3`, for which the results for the Potency in [1] and in assay [2] were 0.833 µM (active) and 0.372 µM (active), respectively.

In the case of `COC1(CS(=O)c2ccccc2)CCN(CCc2c[nH]c3ccc(F)cc23)CC1` (stereo not drawn), the values for the Potency in [1] and in assay [3] were 7.43 µM (active) and 0.743 µM (active), respectively. Also, in assay [2], the Potency result is “inactive”. The Z-AUC in assay [5] was 0.788 (inactive); in assay [5] (setting [10]) it was 0.436; in assay [5] (measured here: PEO4 Z-AUC), 0.362.

In the case of `Cc1cccc(C)c1NC(=O)CN1CCCC1=O`, the Potency result in [1], in assay [2] and in [3] was “inactive” in each case. Also, the Z-AUC was 0.64 (inactive) in assay [5], 0.59 in assay [5] (setting [10]) and 1.08 in assay [5] (measured here: PEO4 Z-AUC). In addition, the z-score in assay [4] (setting [7]) came out at 1.77; in assay [4] (setting [8]), 0.0528; in [4] (setting [9]), 0.844.

Take `COC[C@H]1OC(=O)c2coc3c2[C@@]1(C)C1=C(C3=O)C2CCC(=O)[C@@]2(C)C[C@H]1OC(C)=O` (stereo partly drawn): the figures for the Potency in assay [1] and in assay [2] were 5.9 µM (active) and 10.5 µM (active), respectively. In addition, the figures for the Z-AUC in [5], in assay [5] (setting [10]) and in assay [5] (measured here: PEO4 Z-AUC) were 0.865 (inactive), 0.666 and 0.563, respectively.

Take `CN1CCN(C(=O)O[C@H]2c3nccnc3C(=O)N2c2ccc(Cl)cn2)CC1`: the Potency result (in assay [1]; in assay [2]; in assay [3]; in the assay with 3D7; in the assay with 7G8; in the assay with AA1029) was “inactive” throughout. In addition, the Potency entry in the assay on AS120 and with ATS189 was “inactive” each time. Also, the activity, negative = inhibition in [6] (at 28.7 µM (top of the series), parasite line A) is -9.31% (inactive); in assay [6] (at 28.7 µM (top of the series), parasite line B), -0.974% (inactive).

For `NCC1(CC(=O)O)CCCCC1`, the Potency entry (in assay [1]; in assay [2]; in assay [3]; with 3D7; in the assay with 7G8; in the assay on AA1029) was “inactive” each time. Moreover, the Potency result in the assay on AS120 and with ATS189 was “inactive” throughout. Besides, the figures for the Z-AUC in [5], in assay [5] (setting [10]) and in assay [5] (measured here: PEO4 Z-AUC) were 0.463 (inactive), 0.917 and -0.172, respectively. Further, the z-score in assay [4] (setting [7]) is 0.318; in assay [4] (setting [8]) it was 0.516; in assay [4] (setting [9]), -0.0302. Besides, the activity, negative = inhibition in assay [6] (at 12.8 µM (top of the series), parasite line A) is 5.08% (inactive); in assay [6] (at 12.8 µM (top of the series), parasite line B), 1.35% (inactive).
